# Results taken from article PMC7862700, “An all-to-all approach to the identification of sequence-specific readers for epigenetic DNA modifications on cytosine”.
# Tests used:
# Assay in all cases: DAPPL (digital affinity profiling via proximity ligation, sequencing); 10 mM Tris-HCl pH 7.5, 50 mM NaCl, 1 mM DTT, 4% glycerol, room temperature, 30 min; GST-TFs on glutathione beads, 16-mer random dsDNA library, 0.1% formaldehyde crosslink after washing; high values mean tight binding
# [1] = target: T1, FEV (Homo sapiens, UniProt Q99581 1-238); conditions: protein: recombinant; tags: N-terminal GST; dsDNA, one strand shown
# T1 sequence: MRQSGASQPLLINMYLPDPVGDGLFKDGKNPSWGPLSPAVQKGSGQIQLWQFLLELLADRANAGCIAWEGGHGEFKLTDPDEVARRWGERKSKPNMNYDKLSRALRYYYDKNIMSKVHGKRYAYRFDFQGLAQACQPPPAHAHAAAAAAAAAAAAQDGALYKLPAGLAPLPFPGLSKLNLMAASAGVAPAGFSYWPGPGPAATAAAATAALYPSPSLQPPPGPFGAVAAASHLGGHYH
# Outline: (§1)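 Human transcription factors fused to GST were expressed in yeast, captured on glutathione beads, given DNA barcodes and pooled with a GST-only negative control. Pools were incubated with 200 nmole of a 16-mer random double-stranded DNA library in Tris/NaCl/DTT/glycerol buffer at room temperature for 30 min. They were then washed, crosslinked with 0.1% formaldehyde, proximity-ligated (BsaI/T4 ligase, 1 h, 37 °C), PCR-amplified and sequenced on an Illumina NextSeq500. Binding signal is each 6-mer's read frequency for a factor divided by its frequency for the GST control.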
# [2] = target: ETV5 (Homo sapiens, UniProt P41161 1-510); conditions: protein: recombinant; tags: N-terminal GST; dsDNA, one strand shown
# Outline: as §1
# [3] = target: HSF1 (Homo sapiens, UniProt Q00613 1-529); conditions: protein: recombinant; tags: N-terminal GST; chain copies: 3; dsDNA, one strand shown
# Outline: as §1
# [4] = target: T2, SPIC (Homo sapiens, UniProt Q8N5J4 1-248); conditions: protein: recombinant; tags: N-terminal GST; dsDNA, one strand shown
# T2 sequence: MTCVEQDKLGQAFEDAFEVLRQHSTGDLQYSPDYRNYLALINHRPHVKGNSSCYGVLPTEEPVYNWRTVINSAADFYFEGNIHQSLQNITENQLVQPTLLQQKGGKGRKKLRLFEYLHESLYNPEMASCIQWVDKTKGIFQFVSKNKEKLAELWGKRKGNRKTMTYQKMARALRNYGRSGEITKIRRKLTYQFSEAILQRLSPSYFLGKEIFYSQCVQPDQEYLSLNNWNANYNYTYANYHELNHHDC
# Outline: as §1
# [5] = target: ELF4 (Homo sapiens, UniProt Q99607 1-663); conditions: protein: recombinant; tags: N-terminal GST; dsDNA, one strand shown
# Outline: as §1
# [6] = target: T3, ELK4 (Homo sapiens, UniProt P28324-2 1-405); conditions: protein: recombinant; tags: N-terminal GST; dsDNA, one strand shown
# T3 sequence: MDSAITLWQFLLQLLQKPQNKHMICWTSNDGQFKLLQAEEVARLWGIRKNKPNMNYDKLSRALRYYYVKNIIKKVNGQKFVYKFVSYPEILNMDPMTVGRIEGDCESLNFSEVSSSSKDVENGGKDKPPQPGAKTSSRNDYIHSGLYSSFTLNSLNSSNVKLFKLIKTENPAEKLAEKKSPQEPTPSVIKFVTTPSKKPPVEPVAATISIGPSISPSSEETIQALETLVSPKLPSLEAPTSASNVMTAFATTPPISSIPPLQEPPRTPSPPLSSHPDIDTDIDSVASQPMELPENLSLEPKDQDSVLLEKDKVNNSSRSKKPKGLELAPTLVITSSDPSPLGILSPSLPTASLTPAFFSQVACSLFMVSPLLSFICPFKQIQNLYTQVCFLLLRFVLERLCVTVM
# Outline: as §1
# [7] = target: T4, ETV2 (Homo sapiens, UniProt O00321 1-342); conditions: protein: recombinant; tags: N-terminal GST; dsDNA, one strand shown
# T4 sequence: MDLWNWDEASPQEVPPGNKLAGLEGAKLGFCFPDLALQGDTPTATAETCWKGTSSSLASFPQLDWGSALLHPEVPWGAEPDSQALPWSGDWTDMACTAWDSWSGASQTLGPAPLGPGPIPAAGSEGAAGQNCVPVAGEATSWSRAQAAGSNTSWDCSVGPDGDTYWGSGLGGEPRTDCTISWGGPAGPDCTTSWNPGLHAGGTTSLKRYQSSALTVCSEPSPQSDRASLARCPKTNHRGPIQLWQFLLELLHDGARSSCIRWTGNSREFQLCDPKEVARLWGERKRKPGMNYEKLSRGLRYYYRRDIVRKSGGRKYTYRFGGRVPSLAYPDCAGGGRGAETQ
# Outline: as §1
# [8] = target: T5, ELF3 (Homo sapiens, UniProt P78545 1-371); conditions: protein: recombinant; tags: N-terminal GST; dsDNA, one strand shown
# T5 sequence: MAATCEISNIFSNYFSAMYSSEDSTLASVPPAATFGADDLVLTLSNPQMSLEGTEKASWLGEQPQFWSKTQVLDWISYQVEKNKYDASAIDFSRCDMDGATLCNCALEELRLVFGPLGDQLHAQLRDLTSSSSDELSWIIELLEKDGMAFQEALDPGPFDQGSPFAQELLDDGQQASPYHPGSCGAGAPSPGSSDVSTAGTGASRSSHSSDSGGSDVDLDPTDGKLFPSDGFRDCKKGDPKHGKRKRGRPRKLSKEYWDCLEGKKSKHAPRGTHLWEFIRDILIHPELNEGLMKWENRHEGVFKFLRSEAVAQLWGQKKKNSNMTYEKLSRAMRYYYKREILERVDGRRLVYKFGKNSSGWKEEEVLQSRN
# Outline: as §1
# [9] = target: CRX (Homo sapiens, UniProt O43186 1-299); conditions: protein: recombinant; tags: N-terminal GST; dsDNA, one strand shown
# Outline: as §1
# [10] = target: ETV1 (Homo sapiens, UniProt P50549 1-477); conditions: protein: recombinant; tags: N-terminal GST; dsDNA, one strand shown
# Outline: as §1
# [11] = target: T6, ERF (Homo sapiens, UniProt P50548 1-548); conditions: protein: recombinant; tags: N-terminal GST; dsDNA, one strand shown
# T6 sequence: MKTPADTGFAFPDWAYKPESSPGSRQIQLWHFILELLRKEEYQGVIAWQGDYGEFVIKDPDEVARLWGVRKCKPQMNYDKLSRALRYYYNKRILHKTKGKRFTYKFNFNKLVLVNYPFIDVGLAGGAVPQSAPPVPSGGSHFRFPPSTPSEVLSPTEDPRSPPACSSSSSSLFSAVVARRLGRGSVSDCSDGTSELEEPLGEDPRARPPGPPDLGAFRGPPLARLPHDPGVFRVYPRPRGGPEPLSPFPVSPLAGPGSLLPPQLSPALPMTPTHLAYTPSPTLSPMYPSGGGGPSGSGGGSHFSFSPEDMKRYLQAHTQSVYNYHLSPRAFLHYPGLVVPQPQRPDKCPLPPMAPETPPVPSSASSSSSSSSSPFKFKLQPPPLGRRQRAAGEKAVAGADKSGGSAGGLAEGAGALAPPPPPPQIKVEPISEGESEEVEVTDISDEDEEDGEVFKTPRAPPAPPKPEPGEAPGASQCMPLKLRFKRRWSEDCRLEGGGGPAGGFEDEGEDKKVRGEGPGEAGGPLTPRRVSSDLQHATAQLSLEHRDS
# Outline: as §1
# [12] = target: T7, ETV3L (Homo sapiens, UniProt Q6ZN32 1-361); conditions: protein: recombinant; tags: N-terminal GST; dsDNA, one strand shown
# T7 sequence: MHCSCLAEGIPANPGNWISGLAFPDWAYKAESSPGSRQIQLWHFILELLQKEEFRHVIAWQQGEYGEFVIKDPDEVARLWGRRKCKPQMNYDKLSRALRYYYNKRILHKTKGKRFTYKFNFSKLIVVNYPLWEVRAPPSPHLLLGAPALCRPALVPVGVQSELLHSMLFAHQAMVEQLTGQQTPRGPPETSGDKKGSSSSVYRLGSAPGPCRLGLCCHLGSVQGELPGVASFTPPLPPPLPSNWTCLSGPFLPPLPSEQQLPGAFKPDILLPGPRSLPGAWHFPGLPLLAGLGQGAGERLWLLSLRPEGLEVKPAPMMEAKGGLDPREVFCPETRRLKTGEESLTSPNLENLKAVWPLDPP
# Outline: as §1
# [13] = target: T8, ETS2 (Homo sapiens, UniProt P15036 1-469); conditions: protein: recombinant; tags: N-terminal GST; dsDNA, one strand shown
# T8 sequence: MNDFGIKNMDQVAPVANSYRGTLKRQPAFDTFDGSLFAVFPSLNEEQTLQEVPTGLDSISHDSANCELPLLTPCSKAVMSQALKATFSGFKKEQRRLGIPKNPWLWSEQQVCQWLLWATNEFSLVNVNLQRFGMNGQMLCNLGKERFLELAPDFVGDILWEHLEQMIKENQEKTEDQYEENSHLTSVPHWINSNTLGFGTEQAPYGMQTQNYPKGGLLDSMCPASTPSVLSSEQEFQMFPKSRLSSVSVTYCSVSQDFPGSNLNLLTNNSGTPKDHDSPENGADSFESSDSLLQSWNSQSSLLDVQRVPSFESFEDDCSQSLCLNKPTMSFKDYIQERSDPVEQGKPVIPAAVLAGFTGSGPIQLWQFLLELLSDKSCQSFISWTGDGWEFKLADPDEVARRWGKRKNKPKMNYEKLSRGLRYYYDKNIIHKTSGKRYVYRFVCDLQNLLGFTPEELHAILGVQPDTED
# Outline: as §1
# [14] = target: T9, SPDEF (Homo sapiens, UniProt O95238 1-335); conditions: protein: recombinant; tags: N-terminal GST; dsDNA, one strand shown
# T9 sequence: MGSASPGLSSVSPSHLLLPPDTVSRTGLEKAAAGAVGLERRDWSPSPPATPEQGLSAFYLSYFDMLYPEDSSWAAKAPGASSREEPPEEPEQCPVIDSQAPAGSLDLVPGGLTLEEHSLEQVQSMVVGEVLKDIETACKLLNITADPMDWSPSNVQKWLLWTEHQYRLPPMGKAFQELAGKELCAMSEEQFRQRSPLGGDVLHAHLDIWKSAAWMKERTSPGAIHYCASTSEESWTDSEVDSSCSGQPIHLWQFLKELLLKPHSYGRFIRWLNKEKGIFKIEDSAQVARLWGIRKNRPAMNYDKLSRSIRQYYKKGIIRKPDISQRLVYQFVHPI
# Outline: as §1
# [15] = target: T10, ETV7 (Homo sapiens, UniProt Q9Y603 1-341); conditions: protein: recombinant; tags: N-terminal GST; dsDNA, one strand shown
# T10 sequence: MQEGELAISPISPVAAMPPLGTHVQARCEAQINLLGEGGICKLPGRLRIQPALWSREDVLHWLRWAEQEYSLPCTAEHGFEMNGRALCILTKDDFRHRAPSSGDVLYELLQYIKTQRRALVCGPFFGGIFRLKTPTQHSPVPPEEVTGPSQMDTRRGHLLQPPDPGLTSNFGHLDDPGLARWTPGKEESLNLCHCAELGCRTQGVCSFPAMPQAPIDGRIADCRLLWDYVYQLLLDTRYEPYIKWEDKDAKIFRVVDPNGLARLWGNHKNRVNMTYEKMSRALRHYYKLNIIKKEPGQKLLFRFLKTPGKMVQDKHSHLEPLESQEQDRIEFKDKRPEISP
# Outline: as §1
# [16] = target: T11, ELF5 (Homo sapiens, UniProt Q9UKW6-2 1-255); conditions: protein: recombinant; tags: N-terminal GST; dsDNA, one strand shown
# T11 sequence: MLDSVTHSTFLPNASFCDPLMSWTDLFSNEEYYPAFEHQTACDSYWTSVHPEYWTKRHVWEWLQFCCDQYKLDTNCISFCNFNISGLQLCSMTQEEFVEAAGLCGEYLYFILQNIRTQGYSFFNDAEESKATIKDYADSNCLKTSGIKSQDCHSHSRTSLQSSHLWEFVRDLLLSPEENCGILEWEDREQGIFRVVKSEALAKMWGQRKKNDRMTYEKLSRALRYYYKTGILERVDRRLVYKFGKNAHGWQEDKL
# Outline: as §1
# [17] = target: T12, ETV3 (Homo sapiens, UniProt P41162-2 1-143); conditions: protein: recombinant; tags: N-terminal GST; dsDNA, one strand shown
# T12 sequence: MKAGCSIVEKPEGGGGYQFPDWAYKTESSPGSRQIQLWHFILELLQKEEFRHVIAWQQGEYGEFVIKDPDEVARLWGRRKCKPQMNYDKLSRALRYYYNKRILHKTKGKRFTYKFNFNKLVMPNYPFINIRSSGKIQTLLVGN
# Outline: as §1
# [18] = target: ETV6 (Homo sapiens, UniProt P41212 1-452); conditions: protein: recombinant; tags: N-terminal GST; dsDNA, one strand shown
# Outline: as §1
# Sequence of ELF4 (Q99607 whole entry): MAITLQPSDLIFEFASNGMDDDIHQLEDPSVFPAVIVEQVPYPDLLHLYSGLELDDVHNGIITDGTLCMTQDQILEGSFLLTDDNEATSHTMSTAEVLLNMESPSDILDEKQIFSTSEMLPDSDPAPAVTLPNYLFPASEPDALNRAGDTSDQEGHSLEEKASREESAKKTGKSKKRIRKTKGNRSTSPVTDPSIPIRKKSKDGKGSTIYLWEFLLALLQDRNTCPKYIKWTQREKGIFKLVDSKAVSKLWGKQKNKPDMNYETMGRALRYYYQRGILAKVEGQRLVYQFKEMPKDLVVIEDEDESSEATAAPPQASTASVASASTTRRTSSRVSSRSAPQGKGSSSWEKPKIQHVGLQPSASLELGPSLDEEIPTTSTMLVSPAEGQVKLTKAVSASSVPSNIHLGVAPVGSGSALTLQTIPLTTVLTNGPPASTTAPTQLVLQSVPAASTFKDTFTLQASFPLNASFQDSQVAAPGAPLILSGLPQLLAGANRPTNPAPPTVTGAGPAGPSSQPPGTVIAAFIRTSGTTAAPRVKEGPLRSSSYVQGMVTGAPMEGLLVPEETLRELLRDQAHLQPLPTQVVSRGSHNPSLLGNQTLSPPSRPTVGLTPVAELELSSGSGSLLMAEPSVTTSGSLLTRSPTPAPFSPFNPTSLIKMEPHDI
# Sequence of ETV5 (P41161 whole entry): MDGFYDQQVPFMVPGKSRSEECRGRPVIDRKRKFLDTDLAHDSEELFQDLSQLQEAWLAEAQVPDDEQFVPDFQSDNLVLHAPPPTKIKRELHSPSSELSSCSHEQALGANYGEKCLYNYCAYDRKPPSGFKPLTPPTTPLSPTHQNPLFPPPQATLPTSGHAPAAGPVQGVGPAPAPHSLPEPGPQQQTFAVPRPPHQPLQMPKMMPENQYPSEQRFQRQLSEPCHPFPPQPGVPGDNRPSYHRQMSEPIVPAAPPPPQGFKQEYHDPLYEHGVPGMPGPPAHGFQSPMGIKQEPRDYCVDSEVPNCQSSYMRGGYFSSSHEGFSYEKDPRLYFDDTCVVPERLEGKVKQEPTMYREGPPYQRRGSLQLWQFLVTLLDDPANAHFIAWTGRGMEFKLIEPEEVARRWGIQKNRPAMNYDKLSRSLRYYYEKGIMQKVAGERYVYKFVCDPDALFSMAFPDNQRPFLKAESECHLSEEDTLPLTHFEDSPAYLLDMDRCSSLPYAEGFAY
# Sequence of HSF1 (Q00613 whole entry): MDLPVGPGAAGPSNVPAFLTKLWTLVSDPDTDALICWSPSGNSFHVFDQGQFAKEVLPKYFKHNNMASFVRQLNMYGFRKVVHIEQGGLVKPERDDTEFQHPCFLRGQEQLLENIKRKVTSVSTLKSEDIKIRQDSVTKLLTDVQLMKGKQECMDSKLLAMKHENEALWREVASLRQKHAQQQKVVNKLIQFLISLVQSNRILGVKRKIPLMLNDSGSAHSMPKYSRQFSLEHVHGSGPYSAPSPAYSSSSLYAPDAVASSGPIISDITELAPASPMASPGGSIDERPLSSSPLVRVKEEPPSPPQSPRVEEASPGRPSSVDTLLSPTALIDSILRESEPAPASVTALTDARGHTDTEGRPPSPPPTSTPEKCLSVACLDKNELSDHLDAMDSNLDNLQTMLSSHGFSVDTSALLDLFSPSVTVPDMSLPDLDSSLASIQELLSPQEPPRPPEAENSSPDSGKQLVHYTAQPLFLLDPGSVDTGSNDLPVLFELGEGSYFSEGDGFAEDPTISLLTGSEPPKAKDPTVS
# Sequence of CRX (O43186 whole entry): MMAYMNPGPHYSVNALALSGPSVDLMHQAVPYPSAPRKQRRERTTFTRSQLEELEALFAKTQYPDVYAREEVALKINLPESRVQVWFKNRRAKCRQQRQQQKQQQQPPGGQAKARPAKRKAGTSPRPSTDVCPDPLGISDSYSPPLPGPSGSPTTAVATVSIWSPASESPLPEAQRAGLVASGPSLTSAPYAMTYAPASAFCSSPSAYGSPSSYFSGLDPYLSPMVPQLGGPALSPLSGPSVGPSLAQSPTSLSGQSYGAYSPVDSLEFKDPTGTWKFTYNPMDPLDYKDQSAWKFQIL
# Sequence of ETV1 (P50549 whole entry): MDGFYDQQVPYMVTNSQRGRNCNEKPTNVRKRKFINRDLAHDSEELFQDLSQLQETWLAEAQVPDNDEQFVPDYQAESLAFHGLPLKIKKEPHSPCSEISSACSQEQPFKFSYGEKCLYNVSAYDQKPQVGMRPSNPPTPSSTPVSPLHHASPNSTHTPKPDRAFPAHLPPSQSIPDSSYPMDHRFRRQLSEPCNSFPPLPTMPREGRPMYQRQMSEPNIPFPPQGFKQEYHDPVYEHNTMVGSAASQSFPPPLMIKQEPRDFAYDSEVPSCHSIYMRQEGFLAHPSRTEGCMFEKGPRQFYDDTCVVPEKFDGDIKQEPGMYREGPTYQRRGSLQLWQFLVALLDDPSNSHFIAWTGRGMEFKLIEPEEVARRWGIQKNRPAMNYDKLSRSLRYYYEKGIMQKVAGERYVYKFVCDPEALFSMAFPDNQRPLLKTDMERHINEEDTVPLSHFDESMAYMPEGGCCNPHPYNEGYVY
# Sequence of ETV6 (P41212 whole entry): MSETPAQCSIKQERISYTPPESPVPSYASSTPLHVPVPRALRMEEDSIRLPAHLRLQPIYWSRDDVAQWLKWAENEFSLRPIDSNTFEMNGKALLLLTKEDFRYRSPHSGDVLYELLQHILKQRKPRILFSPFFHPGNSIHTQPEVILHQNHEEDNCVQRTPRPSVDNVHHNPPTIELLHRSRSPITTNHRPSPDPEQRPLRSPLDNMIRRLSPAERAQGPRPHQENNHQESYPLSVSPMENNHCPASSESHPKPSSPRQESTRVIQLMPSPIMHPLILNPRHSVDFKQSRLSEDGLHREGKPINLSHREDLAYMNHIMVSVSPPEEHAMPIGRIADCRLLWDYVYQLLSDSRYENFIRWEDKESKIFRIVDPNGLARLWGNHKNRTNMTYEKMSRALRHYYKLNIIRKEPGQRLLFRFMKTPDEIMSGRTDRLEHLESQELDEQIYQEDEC
sequence,measurement,setting,value
ATGCTA,binding signal,[1],"1.32 fold enrichment (6-mer frequency, TF over GST control)"
same,binding signal,[2],"1.33 fold enrichment (6-mer frequency, TF over GST control)"
same,binding signal,[3],"1.46 fold enrichment (6-mer frequency, TF over GST control)"
same,binding signal,[4],"1.23 fold enrichment (6-mer frequency, TF over GST control)"
same,binding signal,[5],"1.3 fold enrichment (6-mer frequency, TF over GST control)"
same,binding signal,[6],"1.32 fold enrichment (6-mer frequency, TF over GST control)"
same,binding signal,[7],"1.43 fold enrichment (6-mer frequency, TF over GST control)"
same,binding signal,[8],"1.29 fold enrichment (6-mer frequency, TF over GST control)"
same,binding signal,[9],"1.45 fold enrichment (6-mer frequency, TF over GST control)"
same,binding signal,[10],"1.31 fold enrichment (6-mer frequency, TF over GST control)"
same,binding signal,[11],"1.26 fold enrichment (6-mer frequency, TF over GST control)"
same,binding signal,[12],"1.37 fold enrichment (6-mer frequency, TF over GST control)"
same,binding signal,[13],"1.25 fold enrichment (6-mer frequency, TF over GST control)"
same,binding signal,[14],"1.23 fold enrichment (6-mer frequency, TF over GST control)"
same,binding signal,[15],"1.3 fold enrichment (6-mer frequency, TF over GST control)"
same,binding signal,[16],"1.28 fold enrichment (6-mer frequency, TF over GST control)"
same,binding signal,[17],"1.28 fold enrichment (6-mer frequency, TF over GST control)"
same,binding signal,[18],"1.27 fold enrichment (6-mer frequency, TF over GST control)"
